12-LOX inh – blocks human arachidonate 12S-lipoxygenase | Potency, µM (top dose mostly 108 µM), without a hit: at the highest dose activity change, negative = inhibition, usual class: inhibitors | AID 1671190 | P18054 | purified 12hLO, xylenol orange hydroperoxide absorbance | 580,000 tested, 1.1% active; further: on the % scale 0 is the no-effect control and ±100 the full control effect
Target sequence (P18054 whole entry, looked up): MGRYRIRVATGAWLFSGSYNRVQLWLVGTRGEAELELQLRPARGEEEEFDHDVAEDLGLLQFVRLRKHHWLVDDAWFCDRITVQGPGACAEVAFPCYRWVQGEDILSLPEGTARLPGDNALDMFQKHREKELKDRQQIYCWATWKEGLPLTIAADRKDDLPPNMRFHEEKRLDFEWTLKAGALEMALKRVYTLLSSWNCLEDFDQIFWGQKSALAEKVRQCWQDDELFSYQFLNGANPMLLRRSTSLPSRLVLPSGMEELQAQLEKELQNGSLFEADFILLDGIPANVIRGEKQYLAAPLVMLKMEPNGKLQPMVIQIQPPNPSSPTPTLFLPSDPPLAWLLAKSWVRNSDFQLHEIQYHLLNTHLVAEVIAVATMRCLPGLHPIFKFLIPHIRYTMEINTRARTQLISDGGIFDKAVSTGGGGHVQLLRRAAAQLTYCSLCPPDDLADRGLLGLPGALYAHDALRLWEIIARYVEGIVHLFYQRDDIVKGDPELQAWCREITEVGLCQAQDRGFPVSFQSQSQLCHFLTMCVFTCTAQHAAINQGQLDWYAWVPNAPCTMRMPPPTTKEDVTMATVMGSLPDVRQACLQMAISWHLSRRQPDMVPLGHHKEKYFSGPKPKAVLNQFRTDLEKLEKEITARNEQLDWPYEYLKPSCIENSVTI
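Purified human 12hLO (150 nM final) in 25 mM Hepes, 0.01% Triton X-100, pH 7.0 was preincubated 15 min at room temperature with compound. Then 40 uM arachidonic acid was added, 30 min. Hydroperoxide was read by Fe-XO absorbance ratio 573/405 nm.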
G9a block – G9a (human) methyltransferase inhibition. Potency, µM (top dose mostly 102 µM), without a hit: at the highest dose activity, negative = inhibition, most hits filed as inhibitors. 350,000 tested, 8.8% active. Q96KQ7. G9a H3K9 monomethylation, AlphaScreen, 2 h. AID 504332; further: on the % scale 0 is the no-effect control and ±100 the full control effect; nearly all actives have a fitted effect of over 75% in size
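Chemiluminescent proximity detection of H3K9 monomethylation, read after 10 min bead incubation in the dark. Reaction: 20 nM G9a, 500 nM biotin-H3K9 peptide, 20 uM SAM cofactor, 2 h, room temperature, following 15 min enzyme-compound preincubation.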
JMJD2A Tudor – inhibitors of human JMJD2A Tudor domain; 390,000 tested, 4.4% active; AlphaScreen JMJD2A-Tudor / H3K4me3 peptide binding; AID 504339; Potency, µM (series often up to 114 µM), for inactives: top-dose activity change, negative = inhibition, most hits filed as inhibitors; further: on the % scale 0 is the no-effect control and ±100 the full control effect; nearly all actives have a fitted effect of over 50% in size
PLK1 PBD block – PLK1 (human) polo-box domain binding inhibition | P53350 | Plk1 PBD binding of FITC phosphopeptide, fluorescence polarization | Potency, µM, inactives show max response, negative = inhibition, usual class: inhibitors | 360,000 tested, 2.8% active | AID 720504; further: series mostly up to about 57 µM; on the % scale 0 is the no-effect control and ±100 the full control effect; nearly all actives have a fitted effect of over 65% in size
BAZ2B block – BAZ2B (human) inhibition | Q9UIF8 | AlphaScreen BAZ2B-H3K14Ac peptide displacement | Potency, µM (titrated, usually from 114 µM), for the others: at the highest dose activity change, negative = inhibition, most hits filed as inhibitors | 360,000 tested, 4.4% active | AID 504333; further: on the % scale 0 is the no-effect control and ±100 the full control effect; nearly all actives have a fitted effect of over 60% in size
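AlphaScreen luminescence quantifies BAZ2B engagement of H3K14Ac peptide; the protein and biotinylated peptide are both at 50 nM final, buffer PBS pH 7.4 with 0.01% Tween-20, all steps at room temperature.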
HP1b binding inh – HP1-beta chromodomain-methylated histone interaction inhibition. P83916. AlphaScreen HP1-beta / biotin-H3K9me3 peptide binding. Potency, µM (series often up to 114 µM), without a hit: at the highest dose activity change, negative = inhibition, usual class: inhibitors. 390,000 tested, 0.56% active; further: nearly all actives have a fitted effect of over 70% in size
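HP1-beta protein (50 nM final) preincubated 30 min at room temperature with biotinylated H3(1-18)K9me3 peptide (50 nM) in PBS pH 7.4, 0.01% Tween-20, then compound added for 30 min. AlphaScreen streptavidin donor/nickel chelate acceptor beads (10 ug/mL final), 30 min dark, luminescence read.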
Active calls of the source: *; [ ] = remark or other dose. Most compounds without a hit are left out; they make up all but 9% or so of the library. The call rests on the fitted dose curve; in most records, active means well fitted curve in the direction sought with a large enough effect; inconclusive means small, poorly fitted or top-dose-only effect, or another doubt; inactive means no such curve, though single readings can be large; an effect the other way counts as inactive or inconclusive. Potency means the concentration at half of the fitted maximal effect.

How did CCCOc1ccc(C(=O)NCc2ccco2)cc1 do in these assays?
12-LOX inh: 0%; G9a block: -33%; JMJD2A Tudor: -9%; PLK1 PBD block: -4%; BAZ2B block: -25%; HP1b binding inh: 28%

Results for CCOC(=O)CNC(=O)c1ccc(OCC(F)(F)F)cc1 ?
12-LOX inh: 1%; G9a block: 21%; JMJD2A Tudor: -8%; PLK1 PBD block: -14%; BAZ2B block: 14%; HP1b binding inh: 25%

What do the screens show for `Cc1ccc(NC(=O)Cc2n[nH]c(=O)c3ccccc23)cc1S(=O)(=O)Nc1ccccc1Cl`?
12-LOX inh: 2%

How did NC(=O)c1c(NC(=O)CN2CCOCC2)sc2c1CCC2 do in these assays?
12-LOX inh: -2%; G9a block: 25µM*; JMJD2A Tudor: -15%; PLK1 PBD block: -14%; HP1b binding inh: 42%

What do the screens show for `CC[N+](CC)(CC)CC(=O)Nc1c(C)cccc1C`?
12-LOX inh: 23%; G9a block: 20%[12.7 µM]; JMJD2A Tudor: -24%; PLK1 PBD block: 2%; HP1b binding inh: 18%

What do the screens show for `COc1cc2c(cc1OC)CN(C(=O)CSc1nnc3scc(-c4ccccc4)n13)CC2`?
12-LOX inh: 1%[57.4 µM]; G9a block: 14µM*; JMJD2A Tudor: -16%; PLK1 PBD block: -23%; BAZ2B block: -24%; HP1b binding inh: 51%

What do the screens show for `COc1ccc(NC(=O)COC(=O)c2cc3c(s2)CCC3)cc1`?
G9a block: 10%[12.7 µM]; JMJD2A Tudor: inconclusive; PLK1 PBD block: -20%; BAZ2B block: 79µM*; HP1b binding inh: inconclusive

Results for Cc1ccc(NC(=O)CSc2n[nH]c(-c3ccncc3)n2)c(C)c1 ?
12-LOX inh: 0%; G9a block: 7%[59 µM]; JMJD2A Tudor: -4%; PLK1 PBD block: -8%; BAZ2B block: 6%; HP1b binding inh: 24%

Results for CCOC(=O)C1CCCN(C(=O)Cn2sc3nc(C)cc(C)c3c2=O)C1 (stereo not drawn) ?
G9a block: 1.6µM*; JMJD2A Tudor: 5.6µM*; PLK1 PBD block: 1.5µM*; BAZ2B block: 15%; HP1b binding inh: inconclusive

Results for CCCN(CCC)c1ccc(CC(=O)NC(C)Cc2ccccc2)cc1 (stereo not drawn) ?
12-LOX inh: -15%; G9a block: 10µM*; JMJD2A Tudor: inconclusive; PLK1 PBD block: -5%; BAZ2B block: inconclusive; HP1b binding inh: -36%

Results for N#Cc1ccc(NC(=O)CCNC(=O)c2ccccc2)c(C(F)(F)F)c1 ?
12-LOX inh: 16%

Results for Cc1ccc(CN2CCN(CC(=O)N/N=C/c3ccccc3F)CC2)cc1 ?
12-LOX inh: 205%; G9a block: -23%; JMJD2A Tudor: -33%; PLK1 PBD block: -12%; BAZ2B block: -4%; HP1b binding inh: 38%

How did O=C(O)CN1C(=O)S/C(=C\c2cccnc2)C1=O do in these assays?
12-LOX inh: -111%; JMJD2A Tudor: -18%; PLK1 PBD block: -12%; BAZ2B block: 50µM*; HP1b binding inh: 6%[57 µM]

Results for COc1ccc(-c2nn(-c3ccccc3)cc2C2CC(c3cccs3)=NN2C(=O)CCCC(=O)O)cc1 (stereo not drawn) ?
12-LOX inh: -1%; G9a block: inconclusive; JMJD2A Tudor: -15%; PLK1 PBD block: -8%; BAZ2B block: 79µM*; HP1b binding inh: 18%

How did CN1CCN(C(=O)C2CCC(CNS(=O)(=O)c3cccc4cccnc34)CC2)CC1 (stereo not drawn) do in these assays?
12-LOX inh: 0%; G9a block: inconclusive; JMJD2A Tudor: -2%; PLK1 PBD block: -13%; BAZ2B block: -5%; HP1b binding inh: 60%

How did O=C(Nc1nnc(-c2ccc3c(c2)CCCC3)o1)C1CCCCC1 do in these assays?
12-LOX inh: 25%[57.4 µM]; G9a block: 2%; JMJD2A Tudor: -12%; PLK1 PBD block: 2%; BAZ2B block: -1%; HP1b binding inh: 44%

Results for CC(C)(C)C(=O)/C=C1\SCC(=O)N1CC(=O)N1CCN(c2ccccc2)CC1 ?
12-LOX inh: 244%; JMJD2A Tudor: -16%; PLK1 PBD block: -4%; HP1b binding inh: 35%

Results for CCn1c(N2CCN(Cc3ccc(Br)cc3)CC2)nc2c1c(=O)[nH]c(=O)n2C ?
12-LOX inh: -21%

What do the screens show for `O=[N+]([O-])c1c(NCCO)cc(N2CCC3(CC2)OCCO3)c2nonc12`?
12-LOX inh: inconclusive; G9a block: 0%; JMJD2A Tudor: -15%; PLK1 PBD block: -19%; BAZ2B block: -5%; HP1b binding inh: 13%

What do the screens show for `Cc1oc(-c2ccc(F)cc2)cc1-c1nn2c(-c3ccco3)nnc2s1`?
12-LOX inh: 11µM*

What do the screens show for `COc1ccc(CC(=O)NNS(=O)(=O)c2ccccc2[N+](=O)[O-])cc1`?
12-LOX inh: -26%; G9a block: -1%; JMJD2A Tudor: -19%; PLK1 PBD block: -4%; BAZ2B block: -2%; HP1b binding inh: -6%

What do the screens show for `COC(=O)C1=C(C)N(Cc2cccc(C(F)(F)F)c2)C(=NCc2ccccc2C(F)(F)F)NC1c1ccccc1C(F)(F)F` (stereo not drawn)?
12-LOX inh: -29%

Results for COc1ccc(N2C(=O)C(Cl)=C(NCc3ccccc3)C2=O)cc1 ?
12-LOX inh: inconclusive; G9a block: 45µM*; JMJD2A Tudor: -24%[11.4 µM]; PLK1 PBD block: -15%; BAZ2B block: -35%; HP1b binding inh: 21%

How did Cc1ccccc1OCC(=O)N/N=C/c1cccc2cccnc12 do in these assays?
12-LOX inh: 0%; JMJD2A Tudor: 50µM*; PLK1 PBD block: -5%; BAZ2B block: 40µM*; HP1b binding inh: 14%

What do the screens show for `COc1ccccc1NC(=O)N1CCCC1C(=O)Nc1nnc(C(C)C)s1` (stereo not drawn)?
12-LOX inh: 0%; G9a block: 2%[12.7 µM]; JMJD2A Tudor: -24%; PLK1 PBD block: -3%; BAZ2B block: 3%; HP1b binding inh: 1%

Results for N#CCCN1CCN(S(=O)(=O)c2cc(Cl)ccc2Cl)CC1 ?
12-LOX inh: -8%; G9a block: 8%; JMJD2A Tudor: -2%; PLK1 PBD block: -10%; BAZ2B block: 0%; HP1b binding inh: 23%

How did CCc1c(C)nc(N)c(C#N)c1-c1ccccc1 do in these assays?
12-LOX inh: 1%; G9a block: 12%; JMJD2A Tudor: -10%; PLK1 PBD block: -8%; BAZ2B block: -4%; HP1b binding inh: 38%

Results for CCOc1ccccc1N1CCN(C(=O)NCc2ccc(F)cc2)CC1 ?
12-LOX inh: -11%; G9a block: -31%; JMJD2A Tudor: -8%; PLK1 PBD block: -23%; BAZ2B block: -10%; HP1b binding inh: -1%

How did Cn1c2c(c(=O)n(C)c1=O)[C@@]1(C(=O)Nc3ccccc31)C(C#N)=C(N)O2 do in these assays?
12-LOX inh: -13%; G9a block: 45µM*; JMJD2A Tudor: -16%; PLK1 PBD block: inconclusive; BAZ2B block: -6%; HP1b binding inh: 15%

How did CCOc1ccc(-c2cccc(NS(=O)(=O)c3cc([N+](=O)[O-])ccc3Cl)c2)nn1 do in these assays?
12-LOX inh: -29%; G9a block: 50µM*; JMJD2A Tudor: -36%; PLK1 PBD block: -14%; BAZ2B block: inconclusive; HP1b binding inh: -12%
